Test results reported in the supplement of paper PMC12636033.
± gives the standard deviation of the averaged measurements. In all, about 33,000 sequences were measured (“E-score (rank enrichment, -0.5 to 0.5)”: median about -0.0043, highest 2% from about 0.24 on). This is one part of a sample in which the highest values are shown more often than they occur.

Test system: 2Sp-muMax20 (muMax20 with two 2,6-bis(methyl)pyridine Cys staples)
Test: PBM 8-mer E-score (E-score (rank enrichment, -0.5 to 0.5)); higher = stronger preferential binding
Protocol: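 Protein binding microarray (universal PBM chip covering all 10-mers in fixed probe flanks) with chemically synthesized human Max(13-93) bHLH-LZ analogs (not full-length Max) bearing noncanonical residues (hArg, Tha, Aib, Nle at 65) and aromatic Cys staples. Read-out per 8-mer (and its reverse complement): E-score (rank-based enrichment, -0.5 to 0.5) and Z-score of median probe intensity.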

Row | Sequence | PBM 8-mer E-score
1 | GACTAACA | 0.0143 ± 0.0082
2 | AGATATAT | 0.252 ± 0.043
3 | GTGTACAA | 0.198 ± 0.029
4 | GCAACGGA | 0.0572 ± 0.11
5 | CAATTGGC | 0.244 ± 0.016
6 | CCATCCCG | -0.00777 ± 0.0093
7 | CGTAATTA | 0.133 ± 0.0041
8 | AGAGCTAA | -0.0564 ± 0.081
9 | AATTAATT | 0.242 ± 0.031
10 | CGCCCTAC | -0.00866 ± 0.015
11 | ATCCCCAA | 0.274 ± 0.036
12 | ATATACTC | 0.0166 ± 0.11
13 | CGGAAGAC | -0.286 ± 0.011
14 | GTGCGTTA | 0.00978 ± 0.021
15 | CTGCGTAA | -0.0976 ± 0.042
16 | GGTACAAA | 0.0427 ± 0.053
17 | GGTATACA | 0.145 ± 0.029
18 | CCTCAGGA | -0.147 ± 0.12
19 | GACCTGCC | -0.149 ± 0.014
20 | AATCAGCG | -0.0281 ± 0.1
21 | CTTCCCCA | 0.0675 ± 0.046
22 | AAATTCTT | 0.0344 ± 0.11

Row | Sequence | PBM 8-mer E-score
23 | AAGATATC | 0.211 ± 0.14
24 | CAAGCGCC | -0.113 ± 0.064
25 | ATAATTTA | 0.284 ± 0.12
26 | AGTAATTA | 0.256 ± 0.051
27 | TAACATTA | 0.114 ± 0.082
28 | ATTTTGTA | 0.239 ± 0.12
29 | GCTTTGCA | -0.0268 ± 0.02
30 | CGCATGCG | 0.286 ± 0.02
31 | ATTAACAC | 0.306 ± 0.05
32 | GGTGCGAA | 0.0856 ± 0.053
33 | TCGGTTAA | -0.144 ± 0.038
34 | ATGTGTTG | 0.254 ± 0.023
35 | AAATAGGT | 0.241 ± 0.0095
36 | AAAAATCG | -0.00934 ± 0.012
37 | ACAATACT | 0.204 ± 0.069
38 | CCAGACCC | -0.142 ± 0.016
39 | GAGCATGC | 0.233 ± 0.065
40 | ATATTAGA | 0.235 ± 0.012
41 | AGCATTAC | -0.0132 ± 0.0023
42 | AATTATCA | 0.198 ± 0.045
43 | CCTTATGC | 0.0835 ± 0.078
44 | GGTGATTA | 0.0438 ± 0.06

Row | Sequence | PBM 8-mer E-score
45 | CAATGACA | 0.128 ± 0.054
46 | GACCCATA | 0.188 ± 0.032
47 | CCCCCGCC | -0.0595 ± 0.056
48 | CATGGCTA | 0.245 ± 0.055
49 | ATCACATC | 0.0931 ± 0.021
50 | TAGACCCA | 0.282 ± 0.061
51 | ATATTCAA | 0.157 ± 0.012
52 | GCCACCCA | -0.126 ± 0.068
53 | GTCCCCAC | 0.021 ± 0.043
54 | AATCTATA | 0.147 ± 0.091
55 | ATTACCCA | 0.288 ± 0.037
56 | CCATATAA | 0.0911 ± 0.065
57 | CAGCGATC | -0.158 ± 0.022
58 | ACACATAG | -0.0161 ± 0.023
59 | ATATTCAT | 0.299 ± 0.027
60 | ACATACAT | 0.252 ± 0.054
61 | CAAATAAC | 0.238 ± 0.041
62 | CGTATAAG | 0.0589 ± 0.0073
63 | ACATACAG | 0.191 ± 0.11
64 | ACTCCTAG | -0.146 ± 0.087
65 | GATGACGA | 0.165 ± 0.017
66 | CGAACATC | 0.00373 ± 0.037

Row | Sequence | PBM 8-mer E-score
67 | ATACGTAC | 0.185 ± 0.07
68 | CCCGTACG | -0.0914 ± 0.052
69 | ATGACAAC | 0.0122 ± 0.037
70 | GGTTACTA | -0.067 ± 0.092
71 | ACGCTACA | 0.161 ± 0.04
72 | CTGGCAAA | -0.0382 ± 0.063
73 | CGTATACC | -0.132 ± 0.077
74 | AAAAAGCC | 0.0819 ± 0.062
75 | CGCCCAAA | 0.0607 ± 0.014
76 | ATACCCAC | 0.197 ± 0.059
77 | ACCATGCT | 0.211 ± 0.0076
78 | ACCATGTA | 0.0783 ± 0.049
79 | GATAATGA | 0.00488 ± 0.095
80 | GCTGCTGA | -0.206 ± 0.048
81 | AGGAGGGG | 0.269 ± 0.0072
82 | GGCCCAAA | -0.117 ± 0.027
83 | ACCATATA | 0.23 ± 0.082
84 | CGATATAA | 0.24 ± 0.0019
85 | AAAATTCC | 0.0483 ± 0.056
86 | AAACGTGG | 0.0452 ± 0.042
